Screening results as filed in PubChem BioAssay.
Rows were chosen to be rich in hits. Some 4.8% of all compounds tested hit in one or more screens of this group.
SMARCA2 activ: increases SMARCA2 function in MMTV reporter cells; MG213 cells, MMTV-luciferase reporter, dexamethasone, overnight; activation, % at 9.1 µM; 1% of 370,000 active; AID 652017; in the data active = activation above about 7.8%
hgDAF-12 ag: activates the H. glycines DAF-12 receptor ligand-binding domain; activation, % at 6.8 µM; HEK293 GAL4-hgDAF12 UAS-luciferase reporter, agonist luminescence; normalized to butyrate control; 1.8% of 370,000 active;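 active = activation above a cutoff set at the mean of all screened compounds plus 3 SD, cut at about 10% in these data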
DAX1 inh-1: DAX1 (NR0B1) inhibition, primary screen | HEK293T StAR-luciferase reporter, SF-1/DAX-1 repression relief | inhibition, % at 6.8 µM | 1.1% of 370,000 active | AID 652010;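 active = inhibition above the mean over all tested compounds plus 3 SD, cut at about 3.6% in these data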;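 also: higher inhibition means more luminescence from relief of DAX-1 repression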
hcDAF-12 act: activators of H. contortus DAF-12 nuclear receptor | HEK293 hcDAF-12 lit1-tk-luc reporter, luminescence; 0% DMSO, 100% Δ7-dafachronic acid | activation, % at 6.8 µM | 1.4% of 370,000 active | AID 652067;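 active = activation above the mean of all tested compounds plus 3 SD, cut at about 5.5% in these data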
ssDAF12 agonist: S. stercoralis DAF-12 activation, primary screen. HEK293 ssDAF-12/GRIP1 lit1-tk-luc reporter, luminescence; % of 3 µM dafachronic acid response. activation, % at 6.8 µM. 1% of 370,000 active. AID 652126;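 active = activation above the mean over all tested compounds plus 3 SD, cut at about 0.9% in these data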
DAX1 inh-2: NR0B1 (DAX1) inhibition | P51843 | HEK293 Gal4-DAX1 luciferase reporter, luminescence | inhibition, % at 6.75 µM | 0.99% of 340,000 active | AID 504766;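 active = inhibition above the mean over all tested compounds plus 3 SD, cut at about 4.2% in these data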;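 also: inhibition shows as a rise in luminescence from relieved DAX1 repression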
Target sequence (P51843 207-470 limits assumed): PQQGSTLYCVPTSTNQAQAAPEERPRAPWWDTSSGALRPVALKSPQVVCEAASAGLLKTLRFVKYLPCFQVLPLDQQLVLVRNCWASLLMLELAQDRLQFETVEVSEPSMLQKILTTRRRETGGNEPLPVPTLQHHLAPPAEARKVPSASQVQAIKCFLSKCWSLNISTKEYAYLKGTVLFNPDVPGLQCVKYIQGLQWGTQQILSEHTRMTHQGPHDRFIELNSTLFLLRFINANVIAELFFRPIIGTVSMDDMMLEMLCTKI
Numbers stand for hits; . = inactive; / = no result given.

SMILES	SMARCA2 activ	hgDAF-12 ag	DAX1 inh-1	hcDAF-12 act	ssDAF12 agonist	DAX1 inh-2
O=C(CCc1ccccc1)N[C@H]1[C@@H](OC(=O)c2cnccn2)CCC[C@@]12C(=O)N(Cc1ccccc1)c1ccccc12	.	.	.	.	.	/
CCOc1ccc(N(CC(=O)NCc2ccccc2C)S(C)(=O)=O)cc1	.	.	.	.	.	4.3
O=C(O)c1nccnc1C(=O)Nc1ccc(S(=O)(=O)N2CCOCC2)cc1	.	.	.	.	1.8	.
COCCNC(=O)/C(C#N)=C/c1ccc(C(=O)O)cc1	.	.	.	.	.	5.0
COC(=O)c1sc2nc(C)cc(C)c2c1N	.	.	.	.	.	.
COCc1[nH]nc2c1C(c1ccc3c(c1)OCO3)N(Cc1ccccc1)C2=O (stereo unspecified)	.	.	.	.	.	/
COc1ccccc1NC(=O)COc1ccccc1C(=O)c1cnn(-c2ccccc2)c1	.	12.8	.	.	.	.
O=C(COc1ccccc1/C=C1\SC(=O)NC1=O)Nc1ccccc1	.	.	.	.	.	.
CC(=O)Nc1ccc(Cl)cc1C(=O)O	.	.	.	.	0.9	.
CSc1ccccc1C(=O)NC1CCSc2ccccc21 (stereo unspecified)	.	.	.	5.7	.	.
O=S1(=O)C=CCN1Cc1cn(Cc2cccc(Cl)c2)nn1	.	.	.	.	.	/
O=C1/C(=C/N(C(=O)c2ccco2)c2ccc(Cl)cc2)Sc2ccccc21	/	/	/	/	/	.
CCN1CCCCC(NC(=O)c2ccccc2)C1=O (stereo unspecified)	.	.	.	.	.	/
O=C(C(=O)N1CCC(CNS(=O)(=O)c2ccc(OC(F)(F)F)cc2)CC1)c1cc2ccccc2o1	.	.	.	.	.	/
Cc1nc2nc(-c3ccccc3)nn2c(C)c1C	.	10.5	.	.	.	.
COC(=O)[C@]12C[C@H](CC(=O)NCCc3ccccc3OC)C(=O)N(Cc3ccc(Cl)cc3Cl)C1=C[C@H](C(C)C)O[C@@H]2C1CC1	.	.	.	.	.	/
COc1ccc(-c2nc(SC)n(C(=O)c3ccco3)n2)cc1	.	.	.	.	.	4.2
COc1ccc(C(=O)Nc2ccc3[nH]ncc3c2)cc1	.	13.2	.	.	.	.
Nc1[nH]c(C(=O)c2ccccc2)c(-c2ccccn2)c1C(=O)c1c[nH]c2ccccc12	.	.	.	.	1.3	/
O=C(Nc1nc2ncccn2c1-c1ccc(C(F)(F)F)cc1)c1ccc(F)cc1	.	.	.	.	.	/
CN(C)c1ccc(CNn2cnnc2SCc2ccc(F)cc2)cc1	.	.	.	.	.	.
NC(=O)c1c(NC(=O)c2cccnc2)sc2c1CCCCC2	.	.	.	.	.	.
O=C1CC(C(=O)Nc2ccccc2)S/C(=N\NC(=O)c2ccccc2Cl)N1 (stereo unspecified)	.	.	.	.	.	4.3
O=C(N/N=C\c1cccnc1)c1ccccc1O	.	.	.	.	.	.
COC(=O)C1Cc2c([nH]c3ccccc23)C2CCC(=O)N12 (stereo unspecified)	.	.	.	.	.	.
SMILES	SMARCA2 activ	hgDAF-12 ag	DAX1 inh-1	hcDAF-12 act	ssDAF12 agonist	DAX1 inh-2
O=C(O)c1cccc2c1-c1ccccc1/C2=N\Nc1ccccc1	.	.	.	.	.	5.4
Cc1ccc(-c2ocnc2C(=O)Nc2nc(C)cs2)cc1	.	.	.	.	1.9	5.4
CC(=O)Nc1nc2ncccn2c1-c1ccc(C)cc1	.	.	.	.	.	/
Clc1ccc(-c2csc(N3CCOCC3)n2)cc1	.	.	.	.	.	.
O=C(Nc1ccc(N2CCOCC2)cc1)c1ccc(Br)o1	.	12	.	.	.	.
O=C(Nc1ccc(F)cc1)OCCN1C(=O)CCC12CCC(c1ccc(Cl)cc1)CC2 (stereo unspecified)	.	.	.	.	.	/
Nc1ncc(-c2ccc(F)cc2)nc1N1CCN(CCO)CC1	.	.	.	.	.	/
C/C(=C\C(=O)N1CCc2ccccc21)C(=O)O	.	.	.	.	.	4.3
CC(=O)C1=C(C)N(Cc2ccc(F)cc2)C(=S)NC1c1cccc(F)c1 (stereo unspecified)	.	.	.	.	.	/
Cc1ccc2oc(=O)c3cnn(CC(=O)N4CCc5ccccc5C4)c3c2c1	.	.	.	.	.	6.3
O=C1NC(=Nc2ccccc2)S/C1=C\c1cccnc1	.	.	.	.	.	.
CCC(C)C(NC(N)=O)C(=O)Nc1ccc(C(=O)OC)cc1 (stereo unspecified)	.	.	.	.	.	4.4
Cc1cccc(C(=O)Nc2nnc(SCC(=O)Nc3ccc4c(c3)oc3ccccc34)s2)c1	.	.	.	.	.	.
CCOC(=O)c1ccc(-n2c(=O)[nH]c3ccccc3c2=O)cc1	.	.	.	.	.	.
Cc1cc2cc3c(cc2n2c(SCC(=O)Nc4nc(-c5ccccc5)cs4)nnc12)OCO3	/	.	/	.	.	/
COc1ccc(C(=O)NN=C2CCCC2)cc1	.	.	.	.	.	.
O=C(NCc1ccco1)C(Cc1ccccc1)N1C(=O)c2ccccc2C1=O (stereo unspecified)	.	.	.	6.3	.	.
COc1ccc(C(=O)N[C@@H]2CC[C@@]34CCCN3C(=O)CCC[C@H]4[C@H]2C)cc1	/	.	/	.	.	/
CC(=O)N/C(=C\c1ccccc1)C(=O)OCC(=O)NC1CCCC1	.	.	.	6.4	.	.
Cc1ccc(NCc2ccc(O)c3ncccc23)cc1C	.	.	.	.	1.9	.
COc1ccc(S[C@]2(C(=O)N3CCN(C(C)=O)CC3)CC(=O)N(C(=O)c3ccccc3)[C@@H]2c2ccc(OC)cc2)cc1	.	.	.	.	.	/
c1ccc2oc(-c3ccn[nH]3)cc2c1	.	.	.	.	.	5.9
COCCNC(=O)C(=O)NNC(=O)c1ccccc1OC	.	.	.	.	1.5	.
COc1ccc(S[C@]2(C(=O)N3CCCC3)CC(=O)N(C(=O)/C=C/c3ccccc3)[C@@H]2c2ccc(OC)cc2)cc1	.	.	.	.	.	/
COC(=O)[C@]12C[C@H](CC(=O)N3CCCC3)C(=O)N(Cc3ccco3)C1=C[C@H](C1CCCC1)O[C@@H]2C	.	.	.	.	.	/
COC(=O)C1=C(C)N(C)C(=NCc2ccccc2C(F)(F)F)NC1c1ccc(F)cc1 (stereo unspecified)	.	.	.	.	.	/
Cc1[nH]c2c([N+](=O)[O-])cccc2c1C	.	.	.	.	.	4.2
CCc1ccccc1NC(=O)CSc1n[nH]c(C)c1[N+](=O)[O-]	.	.	.	.	.	5.3
